In PubChem BioAssay AID1159580 (chemical genetic matrix, 2015):
About 2,000 (36%) of roughly 5,500 compounds were called active. Roughly 18% stayed inconclusive and do not appear here. Some of the results follow. Values without a mark were called inactive. No stated cut-off is given here; in the data, active means normalized growth mostly below about 0.91 (no sharp cut-off); inconclusive means no clear call, values can overlap the other calls; inactive means mostly above about 0.92.

Assay: chemical genetic growth profiling, strain panel (AID 1159580);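 further: tested at 20 µM; growth read once vehicle control cultures reached saturation at 30 °C; 1 = growth at the plate median or of vehicle wells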
Details: S. cerevisiae deletion strains, growth OD
[1] = locus YHR030C, strain SLT2, stronger effect = lower value
[2] = locus YHR079C, strain IRE1, stronger effect = lower value
[3] = locus YJL095W, strain BCK1, stronger effect = lower value
[4] = locus YJR066W, strain TOR1, stronger effect = lower value
[5] = locus YLR113W, strain HOG1, stronger effect = lower value
[6] = locus YNL183C, strain NPR1, stronger effect = lower value
[7] = locus YOR231W, strain MKK1, stronger effect = lower value
[8] = locus YPL256C, strain CLN2, stronger effect = lower value

SMILES: O=C(NNc1c(Cl)cccc1Cl)c1ccc([N+](=O)[O-])o1
- normalized growth (locus YAR019C, strain CDC15, stronger effect = lower value): 0.956
- normalized growth (locus YBL105C, strain PKC1, stronger effect = lower value): 0.967
- normalized growth (locus YBR135W, strain CKS1, stronger effect = lower value): 0.957
- normalized growth (locus YBR136W, strain MEC1, stronger effect = lower value): 0.964
- normalized growth (locus YBR160W, strain CDC28, stronger effect = lower value): 0.945
- normalized growth (locus YDL017W, strain CDC7, stronger effect = lower value): 0.972
- normalized growth (locus YDL028C, strain MPS1, stronger effect = lower value): 0.941
- normalized growth (locus YDL101C, strain DUN1, stronger effect = lower value): 0.964
- normalized growth (locus YDL108W, strain KIN28, stronger effect = lower value): 0.949
- normalized growth (locus YDL132W, strain cdc53, stronger effect = lower value): 0.936
- normalized growth (locus YDL214C, strain PRR2, stronger effect = lower value): 0.895
- normalized growth (locus YDR052C, strain DBF4, stronger effect = lower value): 0.981
- normalized growth (locus YDR054C, strain cdc34, stronger effect = lower value): 0.959
- normalized growth (locus YDR226W, strain ADK1, stronger effect = lower value): 0.96
- normalized growth (locus YDR477W, strain SNF1, stronger effect = lower value): 0.873
- normalized growth (locus YER123W, strain YCK3, stronger effect = lower value): 0.87
- normalized growth (locus YER133W, strain GLC7, stronger effect = lower value): 0.916
- normalized growth (locus YFL009W, strain cdc4, stronger effect = lower value): 0.918
- normalized growth (locus YFL029C, strain CAK1, stronger effect = lower value): 0.948
- normalized growth (locus YFR003C, strain YPI1, stronger effect = lower value): 0.965
- normalized growth (locus YFR019W, strain FAB1, stronger effect = lower value): 0.89
- normalized growth (locus YFR028C, strain CDC14, stronger effect = lower value): 0.925
- normalized growth (locus YGR040W, strain KSS1, stronger effect = lower value): 0.883
- normalized growth (locus YGR052W, strain FMP48, stronger effect = lower value): 0.938
- normalized growth (locus YGR092W, strain DBF2, stronger effect = lower value): 0.874
- normalized growth [1]: 0.698 (active)
- normalized growth [2]: 0.885
- normalized growth (locus YHR082C, strain KSP1, stronger effect = lower value): 0.916
- normalized growth (locus YHR205W, strain SCH9, stronger effect = lower value): 0.897
- normalized growth (locus YIL147C, strain SLN1, stronger effect = lower value): 0.96
- normalized growth [3]: 0.833
- normalized growth (locus YJL128C, strain PBS2, stronger effect = lower value): 0.899
- normalized growth (locus YJL157C, strain FAR1, stronger effect = lower value): 0.907
- normalized growth (locus YJR016C, strain ILV3, stronger effect = lower value): 0.956
- normalized growth (locus YJR066W, strain TOR1 (second series), stronger effect = lower value): 0.851
- normalized growth [4]: 0.848
- normalized growth (locus YKL048C, strain ELM1, stronger effect = lower value): 0.909
- normalized growth (locus YKL067W, strain YNK1, stronger effect = lower value): 0.886
- normalized growth (locus YKL101W, strain HSL1, stronger effect = lower value): 0.884
- normalized growth (locus YKL193C, strain SDS22, stronger effect = lower value): 0.956
- normalized growth (locus YKL203C, strain TOR2, stronger effect = lower value): 0.974
- normalized growth [5]: 0.777 (active)
- normalized growth (locus YLR133W, strain CKI1, stronger effect = lower value): 0.906
- normalized growth (locus YLR403W, strain SFP1, stronger effect = lower value): 0.897
- normalized growth (locus YML070W, strain DAK1, stronger effect = lower value): 0.884
- normalized growth (locus YMR001C, strain CDC5, stronger effect = lower value): 0.957
- normalized growth (locus YMR205C, strain PFK2 (second series), stronger effect = lower value): 0.937
- normalized growth (locus YMR277W, strain FCP1, stronger effect = lower value): 0.932
- normalized growth (locus YNL006W, strain LST8, stronger effect = lower value): 0.973
- normalized growth (locus YNL020C, strain ARK1, stronger effect = lower value): 0.919
- normalized growth (locus YNL161W, strain CBK1, stronger effect = lower value): 0.966
- normalized growth [6]: 0.935
- normalized growth (locus YNL207W, strain RIO2, stronger effect = lower value): 0.953
- normalized growth (locus YNL222W, strain SSU72, stronger effect = lower value): 0.94
- normalized growth (locus YNL307C, strain MCK1 (second series), stronger effect = lower value): 0.887
- normalized growth (locus YOL078W, strain AVO1, stronger effect = lower value): 0.945
- normalized growth (locus YOL136C, strain PFK27, stronger effect = lower value): 0.886
- normalized growth (locus YOR061W, strain CKA2, stronger effect = lower value): 0.914
- normalized growth (locus YOR119C, strain RIO1, stronger effect = lower value): 0.917
- normalized growth [7]: 0.837
- normalized growth (locus YOR329C, strain SCD5, stronger effect = lower value): 0.967
- normalized growth (locus YPL031C, strain PHO85, stronger effect = lower value): 0.88
- normalized growth (locus YPL153C, strain RAD53, stronger effect = lower value): 0.875
- normalized growth (locus YPL204W, strain HRR25, stronger effect = lower value): 0.866
- normalized growth (locus YPL209C, strain IPL1, stronger effect = lower value): 0.964
- normalized growth [8]: 0.811 (active)
- normalized growth (locus YPR025C, strain CCL1, stronger effect = lower value): 0.962
- normalized growth (locus YPR106W, strain ISR1, stronger effect = lower value): 0.96
- normalized growth (locus YPR111W, strain DBF20, stronger effect = lower value): 0.94
- normalized growth (strain NNK1, stronger effect = lower value): 0.965
- normalized growth (strain TSCII, stronger effect = lower value): 0.947

SMILES: O=C(N/N=C\c1ccc([N+](=O)[O-])o1)c1ccc(O)cc1
- normalized growth [1]: 0.924
- normalized growth [2]: 0.936
- normalized growth [3]: 0.907
- normalized growth [4]: 0.883
- normalized growth [5]: 0.872
- normalized growth [6]: 0.869
- normalized growth [7]: 0.91
- normalized growth [8]: 0.956
